# CHX counter: affects cycloheximide protein synthesis inhibition readout, counter-screen; cell reporter, cycloheximide protein synthesis inhibition counterscreen; max response, %; 300,000 compounds, 12% hits; AID 2314; in the data active = max response mostly above about 13%, no sharp cut-off; inactive = mostly below about 14%; also: read at 38.3 µM for the half of the compounds with a filed dose; 0% is about no effect
# Pf growth 96h: P. falciparum growth inhibition at 96 hour, primary screen for plastid delayed-death inhibitors | AID 504834 | 320,000 compounds, 6.9% hits | P. falciparum luciferase reporter growth, 96 h | Potency, µM (top dose mostly 28.7 µM), for the others: at the top dose activity change, negative = inhibition, usual class: inhibitors; also: potency is read from the fitted curve at half-maximal effect; % is scaled to controls: 0 for no effect and ±100 for the full control effect
#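 Readout is luminescence from an integrated firefly luciferase in P. falciparum. Red cells, 2% hematocrit and 0.05% parasitemia final, were cultured with compound through two parasite generations (96 hours) at 37 C, 5% CO2.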
# Pf growth 48h: P. falciparum growth inhibition at 48 hours (one generation); P. falciparum luciferase growth in erythrocytes, 48 h; Potency, µM (series often up to 28.7 µM), inactives show at the highest dose activity change, negative = inhibition, usual class: inhibitors; 310,000 compounds, 5.9% hits; AID 504832; also: potency is read from the fitted curve at half-maximal effect; % is scaled to controls: 0 for no effect and ±100 for the full control effect
#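 Luciferase-expressing parasites in RBCs, 2% Hct / 0.1% parasitemia final; RPMI 1640 + 0.5% Albumax; 37 C, 5% CO2, one generation; luminescence read-out, lower signal = inhibition.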
# Shiga inhibitor: blocks Shiga toxin action in Vero cells | inhibition, % at 38.7 µM | 290,000 compounds, 9.2% hits | Vero cells, Shiga toxin protein synthesis inhibition reporter; in the data active = inhibition mostly above about 28%, no sharp cut-off; inactive = mostly below about 43%; also: 0% is about no effect
# An asterisk follows results filed as active; i = inactive; ? = inconclusive; . = no result given; [ ] = dose if it differs, or a comment. Shown are actives, neighbours in structure and some others; about 21% of the full set was active somewhere. Unless noted, calls follow the shape of the dose curve; as a rule, active = well fitted inhibition curve with a large enough effect; inconclusive = small, poorly fitted or top-dose-only effect, or another doubt; inactive = no such curve, though single readings can be large or run the other way.
SMILES,CHX counter,Pf growth 96h,Pf growth 48h,Shiga inhibitor
NC(=S)n1[nH]c(-c2ccc([N+](=O)[O-])cc2)c(N=Nc2cccc([N+](=O)[O-])c2)c1=O,4.7,4.1%,?,15.4
COc1ccc2nc(C)cc(C(=O)O)c2c1,-1.5,.,?,-1.9
Cc1ccc(C(=O)Nc2ccc(C(=O)N/N=C/c3cccnc3)cc2)cc1,10.8,?,6.8%,31.2
COCCn1c(C)cc(C(=O)COc2ccc(N(C)S(=O)(=O)c3ccc(C)cc3)cc2)c1C,.,?,9.28µM*,.
CC(=O)c1cccc(Nc2cc(C)nc3c(C)cccc23)c1,5.2,-105.1%,11.7µM*,19.8
COC(=O)Nc1nnc(-c2ccc(OC)cc2)s1,29.6*,255.6%,164.3%,101.5*
CN1C(=O)c2ccccc2C(C(=O)O)C1c1cn(C)c2ccccc12 (stereo not drawn),7.7,0.0%,42.9%,5.1
Cc1ccc(Cn2nnc3c(=O)n(CC(=O)NCc4ccccc4)cnc32)cc1,-0.2,39.3%,3.6%,8.2
Cc1ccc(S(=O)(=O)N(C)c2ccc(C(=O)Nc3cccc(C)n3)cc2)cc1,1.2,0.0%,-2.4%,12.4
CCOc1ccc2nc(N3CCCC(C(=O)NCC4CCCO4)C3)sc2c1 (stereo not drawn),44.8*,102.3%,90.5%,75.1*
COc1ccc(S(=O)(=O)N2CCOCC2)cc1NC(=O)c1ccc(Cl)cc1,.,8.28µM*,-12.0%,.
O=C(NC(=S)NCC1CCCO1)c1ccccc1F (stereo not drawn),25.8*,?,59.2%,43.4
C/C(=N\NC(=O)CN(c1ccccc1)S(=O)(=O)c1ccccc1[N+](=O)[O-])C(C)(C)C,-2.3,11.7µM*,?,-12.2
CC(C)(C)C1CCc2c(C(=O)NNC(=O)CCC(=O)O)csc2C1 (stereo not drawn),-2.4,-17.8%,3.0%,-3.1
COc1ccc([C@H]2CC(=O)C=C(c3ccc(Cl)c(F)c3)C2)cc1,.,19.3%,2.6%,.
O=C(COc1ccc(Cl)cc1)N1CCCCCCC1,12.5,?,48.8%,6.9
COc1ccccc1NC(=O)CSc1nnc(CCC(=O)Nc2ccccc2F)n1C,-2.3,-4.8%,0.1%,-4.2
CC(C)c1ccc(/C=C/C(=O)NC(=S)Nc2ccc(CN3CCOCC3)cc2)cc1,14.8*,5.22µM*,?,11.8
CCn1cc(CN2CCCC(C(=O)Nc3ccc(-c4cscn4)cc3)C2)c(C)n1 (stereo not drawn),7.5,?,-29.2%,5.9
c1ccc2c(c1)nc(Nc1ccc(N3CCCCC3)cc1)c1nncn12,15.2*,-14.0%,-15.9%,10.5
C/C(=N/NC(=O)CSc1nc2ccccc2s1)c1ccncc1,-0.8,1.2%,-29.3%,8.7
O=c1oc2ccccc2cc1NCc1ccccc1O,54.8*,?,89.7%,123.2*
O=C(CN(Cc1ccccc1)S(=O)(=O)c1ccc(F)cc1)NCc1ccccn1,-5.9,?,?,-15.2
CS/C(=N\S(=O)(=O)c1cccs1)NC(=O)CSc1nc2ccccc2s1,2.1,6.57µM*,.,8.1
O=C(CCN1C(=O)C2CCCCC2C1=O)N1CCN(S(=O)(=O)c2ccccc2)CC1 (stereo not drawn),.,-12.4%,?,.
SMILES,CHX counter,Pf growth 96h,Pf growth 48h,Shiga inhibitor
Cc1nc(C(=O)NC2CC2)sc1C1(C)CC(c2ccccc2)=NO1 (stereo not drawn),17.8*,-4.3%,-11.0%,20.5
COc1ccc(/C=N/NS(=O)(=O)c2ccc(F)cc2)cc1CN1CCSCC1,-1.1,?,-15.9%,2.3
Cc1ccc(-c2cccc(C3CC=CC4C3C(=O)N(Cc3ccccc3)C4c3cc(C)ccc3F)c2)cc1 (stereo not drawn),22.5,7.38µM*,4.65µM*,24.4
CCCCOc1ccc(CSCCN=C(N)N)cc1,30.9*,41.8%,?,42.1*
Cc1cc(Cl)ccc1OCC(=O)N1CCCCC1,46.5*,0.9%,70.7%,63.8*
COc1cccc(CNC(=O)CC2C(=O)NCCN2CCCc2ccccc2)c1 (stereo not drawn),-0.3,9.28µM*,?,25.7
O=C(c1cccc(C(F)(F)F)c1)c1c[nH]c(C(=O)NCCCN2CCOCC2)c1,4.1,?,?,3.2
COc1ccccc1N1CCN(C2=NS(=O)(=O)c3ccccc32)CC1,11.6*,7.7%,22.9%,1.9
C[N+](C)(C)CCCl,-10.7,.,.,-6.2
Cc1cc(C)cc(N(CCC#N)C(=O)COC(=O)C2CCN(S(=O)(=O)c3ccc(C)c(C)c3)CC2)c1,.,4.8%,-4.3%,.
CC(C)(C)c1ccc(C(=O)OCCN2CCCCC2)cc1,21.9*,5.86µM*,26.7%,54.9*
C/C(CC(=O)Nc1ccccn1)=N\NC(=O)c1ccc(C)cc1,18.4*,i,36.2%,56.8
CC(C)N(CCNC(=O)c1ccc(OCC2CCCO2)cc1)C(C)C (stereo not drawn),-2.6,0.0%,12.6%,-18.5
Nc1nnc(SCC(=O)OCC(=O)NC23CC4CC(CC(C4)C2)C3)s1,-0.7,-1.8%,13.1µM*,4.9
Cc1nc(CSc2ccc(Cl)cc2)cs1,35.5*,26.8%,.,111.1*
COc1cccc(CNC(=O)Cn2cccc2C(=O)c2ccccc2C)c1,21.2*,?,6.9%,59.8
C=CCc1ccccc1OCCn1nnc2ccccc21,7.5,13.7%,-4.2%,.
CCC(C(=O)NCCCN1CCCC1=O)n1c2ccccc2c2nc(=O)cc(C)n21 (stereo not drawn),-8.5,?,10.7%,-5.0
C=CCN1C(=O)N(c2ccccc2)C(=O)C1CC(=O)Nc1ccc(OC)cc1 (stereo not drawn),4.5,-4.0%,6.8%,.
N#CC1=C2SC=C(c3ccc(Br)cc3)N2CCCC1=O,43.6*,244.3%,155.3%,118.0*
COc1ccc(C(=O)COC(=O)CN2C(=O)C3C4CCC(C4)C3C2=O)cc1 (stereo not drawn),-1.1,76.0%,15.6%,-5.5
C=CCN([C@@H](CC(C)C)C(=O)OC)S(=O)(=O)N(CC=C)[C@@H](CC(C)C)C(=O)OC,.,?,4.65µM*,.
COc1ccc(OC)c2sc(N3CCN(C(=O)c4ccc5ncsc5c4)CC3)nc12,.,?,11.7µM*,.
Cc1cccc(OCC(O)CN2CCc3ccccc3C2)c1 (stereo not drawn),1.8,48.7%,-19.7%,-4.8
CC(C)C[C@@H](CO)N(Cc1ccccc1)S(=O)(=O)N(Cc1ccccc1)[C@H](CO)CC(C)C,.,?,4.65µM*,.
SMILES,CHX counter,Pf growth 96h,Pf growth 48h,Shiga inhibitor
O=C(COC(=O)c1nn(-c2ccccc2C(F)(F)F)cc1O)c1ccc(OC(F)F)cc1,.,21.7%,2.7%,.
NC(=S)c1cc2cc(Cl)ccc2oc1=O,4.0,19.3%,-3.0%,18.8
CC(C)(C)OC(=O)[C@H](Cc1ccccc1)NC(=O)c1nc[nH]c1C(=O)NCc1ccccc1,-3.0,1.0%,-1.5%,-8.9
Cc1csc(SCC(=O)Nc2nc3ccccc3s2)n1,32.1*,.,68.7%,65.1*
Cc1cc(NC(=O)COC(=O)c2cc(S(=O)(=O)N(C)C)ccc2Cl)no1,.,18.1%,-17.0%,.
COC(=O)c1ccc(COc2ccc(C(C)(C)C)cc2)o1,90.1*,?,132.5%,145.5*

# From PubChem BioAssay
